# Compounds without any hit were thinned out: in the full panel of roughly 83,000, 20% have a hit.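 Cells were grown in 96-well plates and exposed to the test compound at a single concentration for 48 hours; results are reported as percent growth, with values below 10 considered active.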 Values without a mark were called inactive. Calls of active or inactive are those of the source.
# Tested on: K-562 leukemia
# Experiment: NCI-60 one-dose screen, 48 h (100 = growth as untreated, 0 = no growth, -100 = all killed)
# Conditions: 10 µM unless noted
row,Structure (SMILES),growth
1,CCn1c(Cc2ccccc2Nc2c(Cl)cccc2Cl)nnc1SCC(=O)Nc1cccc(OC)c1,62.6%
2,COc1ccc2nc(C)cc(Sc3nc4ccccc4s3)c2c1,4.93% (active)
3,COc1cnc2c(c1)C(=O)c1c-2n(CCCN2CCN(C)CC2)c(=O)c2cc(Cl)ccc12,-76.1% (active)
4,c1cn2cc(-c3ccc4ncn(C5CCCCC5)c4c3)nc(-c3ccc4c(c3)ncn4C3CCCCC3)c2n1,-4.74% (active)
5,CN1C(=O)N(C)C2C1NN=c1s/c(=C\c3ccc(C(F)(F)F)cc3)c(=O)n12 (stereo unspecified),10.6%
6,CN1C(=O)N(C)C2C1NN=c1s/c(=C\c3ccsc3)c(=O)n12 (stereo unspecified),13.5%
7,C/C(=N\Nc1ccc([N+](=O)[O-])cn1)c1ccc(N)cc1,13.8%
8,COc1ccccc1/C=N\Nc1ccc([N+](=O)[O-])cn1,112%
9,CCCCCCCCCCCCCCCCCC(=O)[O][Sn]([CH2]CCC)([CH2]CCC)[CH2]CCC,-42.8% (active)
10,C[C@H](NC(=O)c1snnc1C1CC1)c1c(F)cccc1Cl,115%
11,CC(C)c1cccc(C#N)c1,109%
12,CN1C(=O)N(C)C2C1NN=c1s/c(=C\c3ccc(Br)cc3)c(=O)n12 (stereo unspecified),10.7%
13,O=C1SCN(Cc2ccccc2)CN1Cc1ccccc1,46.3%
14,C[N+](C)(C)CC(=O)N/N=C\c1ccco1,53.3%
15,COc1cc(C2CC(c3ccc(Cl)cc3)=NN2C(C)=O)ccc1Oc1nc2c(c(=O)n(C)c(=O)n2C)n1C (stereo unspecified),101%
16,CCN1CCN(Cc2ccc(NC(=O)Nc3ccc(-n4ccc5c(NC(=O)c6ccccc6)nccc54)cc3)cc2C(F)(F)F)CC1,-39.2% (active)
17,Nc1nc(N)c2cc(NCc3ccc(Cl)c(Cl)c3)ccc2n1,-62.2% (active)
18,O=c1oc2ccccc2cc1-c1cc(-c2ccc(-c3cc(-c4cc5ccccc5oc4=O)nc(-c4cc5ccccc5oc4=O)c3)cc2)cc(-c2cc3ccccc3oc2=O)n1,94.8%
19,C=C1C(=O)O[C@H]2[C@H]1CC/C(COC(=O)N[C@@H](Cc1c[nH]c3ccccc13)C(=O)OC)=C\CC[C@@]1(C)O[C@@H]21,-1.67% (active)

row,Structure (SMILES),growth
1,COc1cc(OC)c(Cl)cc1N,95.5%
2,COC(=O)c1ccc2c(c1)nc(-c1cc3ccccc3[nH]c1=O)n2-c1cc(C(C)(C)C)[nH]n1,32.2%
3,Fc1ccc(-c2nc(-c3ccc(-c4nc5ccc(F)cc5[nH]4)cc3)no2)cc1,63%
4,CCCC(CCC)(C(N)=O)C(=O)O,120%
5,CNC(=O)OC1C(O[C@H]2C[C@H]3[C@@H]4CC=C5C[C@@H](O)CC[C@]5(C)[C@H]4CC[C@]3(C)[C@H]2[C@H](C)C(=O)CCC(C)C)OCC(O)C1OC1OCC(O)C(O)C1OC(=O)c1ccc(OC)cc1 (stereo partly specified),-20.5% (active)
6,CC(=O)O[C@@H]1CC2C(C)(C)CCCC2(C)C2=C1C(=O)C(C(C)C)=CC2=O (stereo partly specified),6.8% (active)
7,CC(=O)Oc1c(Cl)c(Cl)c(Cl)c(Cl)c1Cl,101%
8,Oc1c(C(Nc2ccccc2Br)c2ccccc2)ccc2cccnc12 (stereo unspecified),11.4%
9,O=C1C(Cl)=C(Nc2cccc3ccccc23)C(=O)c2ccccc21,26.6%
10,Nc1c(C(=O)Nc2ccccc2)sc2nc3c(cc12)C(=O)CCC3,17.1%
11,CCOCCNc1ccc(S(=O)(=O)c2ccc(N)cc2)cc1N,107%
12,CCCCSc1ncnc2c1ncn2C1CCCCO1 (stereo unspecified),97%
13,CCNCCCn1c2c(c3ccc(Cl)cc3c1=O)C(=O)c1cc(OC)cnc1-2,-84.2% (active)
14,COc1ccc2nc3ccccc3c(NCc3ccc(C)cc3)c2c1,2.71% (active)
15,C=CCOC(=O)C1=C(C)NC2=C(C(=O)CCC2)C1c1ccc(F)cc1 (stereo unspecified),96.3%
16,O=C(O)C(CCc1ccccc1)NCc1ccccc1 (stereo unspecified),113%
17,COc1ncnc2[nH]cc(CN3CCN(c4ccc(F)cc4)CC3)c12,108%
18,O=S(=O)(Cc1ccc(Cl)cc1Cl)c1ccc(Cl)cc1,10.5%
19,COc1ccc(-c2nc3ccccc3n3cccc23)cc1,96.3%

# Tested on: MALME-3M melanoma
# Experiment: as above
# Conditions: 10 µM unless noted
row,Structure (SMILES),growth
1,CCn1c(Cc2ccccc2Nc2c(Cl)cccc2Cl)nnc1SCC(=O)Nc1cccc(OC)c1,94.3%
2,COc1ccc2nc(C)cc(Sc3nc4ccccc4s3)c2c1,25.7%
3,COc1cnc2c(c1)C(=O)c1c-2n(CCCN2CCN(C)CC2)c(=O)c2cc(Cl)ccc12,75.4%
4,c1cn2cc(-c3ccc4ncn(C5CCCCC5)c4c3)nc(-c3ccc4c(c3)ncn4C3CCCCC3)c2n1,-14.3% (active)
5,CN1C(=O)N(C)C2C1NN=c1s/c(=C\c3ccc(C(F)(F)F)cc3)c(=O)n12 (stereo unspecified),56%
6,CN1C(=O)N(C)C2C1NN=c1s/c(=C\c3ccsc3)c(=O)n12 (stereo unspecified),54.3%
7,C/C(=N\Nc1ccc([N+](=O)[O-])cn1)c1ccc(N)cc1,133%
8,COc1ccccc1/C=N\Nc1ccc([N+](=O)[O-])cn1,117%
9,CCCCCCCCCCCCCCCCCC(=O)[O][Sn]([CH2]CCC)([CH2]CCC)[CH2]CCC,-85.9% (active)
10,C[C@H](NC(=O)c1snnc1C1CC1)c1c(F)cccc1Cl,119%
11,CC(C)c1cccc(C#N)c1,113%
12,CN1C(=O)N(C)C2C1NN=c1s/c(=C\c3ccc(Br)cc3)c(=O)n12 (stereo unspecified),67.7%
13,O=C1SCN(Cc2ccccc2)CN1Cc1ccccc1,101%
14,C[N+](C)(C)CC(=O)N/N=C\c1ccco1,100%
15,COc1cc(C2CC(c3ccc(Cl)cc3)=NN2C(C)=O)ccc1Oc1nc2c(c(=O)n(C)c(=O)n2C)n1C (stereo unspecified),100%
16,CCN1CCN(Cc2ccc(NC(=O)Nc3ccc(-n4ccc5c(NC(=O)c6ccccc6)nccc54)cc3)cc2C(F)(F)F)CC1,-48% (active)
17,Nc1nc(N)c2cc(NCc3ccc(Cl)c(Cl)c3)ccc2n1,-64.9% (active)
18,O=c1oc2ccccc2cc1-c1cc(-c2ccc(-c3cc(-c4cc5ccccc5oc4=O)nc(-c4cc5ccccc5oc4=O)c3)cc2)cc(-c2cc3ccccc3oc2=O)n1,98.3%
19,C=C1C(=O)O[C@H]2[C@H]1CC/C(COC(=O)N[C@@H](Cc1c[nH]c3ccccc13)C(=O)OC)=C\CC[C@@]1(C)O[C@@H]21,-38.4% (active)

row,Structure (SMILES),growth
1,COc1cc(OC)c(Cl)cc1N,134%
2,COC(=O)c1ccc2c(c1)nc(-c1cc3ccccc3[nH]c1=O)n2-c1cc(C(C)(C)C)[nH]n1,96.2%
3,Fc1ccc(-c2nc(-c3ccc(-c4nc5ccc(F)cc5[nH]4)cc3)no2)cc1,68.3%
4,CCCC(CCC)(C(N)=O)C(=O)O,111%
5,CNC(=O)OC1C(O[C@H]2C[C@H]3[C@@H]4CC=C5C[C@@H](O)CC[C@]5(C)[C@H]4CC[C@]3(C)[C@H]2[C@H](C)C(=O)CCC(C)C)OCC(O)C1OC1OCC(O)C(O)C1OC(=O)c1ccc(OC)cc1 (stereo partly specified),4.11% (active)
6,CC(=O)O[C@@H]1CC2C(C)(C)CCCC2(C)C2=C1C(=O)C(C(C)C)=CC2=O (stereo partly specified),-12.8% (active)
7,CC(=O)Oc1c(Cl)c(Cl)c(Cl)c(Cl)c1Cl,91.7%
8,Oc1c(C(Nc2ccccc2Br)c2ccccc2)ccc2cccnc12 (stereo unspecified),28.1%
9,O=C1C(Cl)=C(Nc2cccc3ccccc23)C(=O)c2ccccc21,53.4%
10,Nc1c(C(=O)Nc2ccccc2)sc2nc3c(cc12)C(=O)CCC3,76.2%
11,CCOCCNc1ccc(S(=O)(=O)c2ccc(N)cc2)cc1N,109%
12,CCCCSc1ncnc2c1ncn2C1CCCCO1 (stereo unspecified),115%
13,CCNCCCn1c2c(c3ccc(Cl)cc3c1=O)C(=O)c1cc(OC)cnc1-2,74.2%
14,COc1ccc2nc3ccccc3c(NCc3ccc(C)cc3)c2c1,22.1%
15,C=CCOC(=O)C1=C(C)NC2=C(C(=O)CCC2)C1c1ccc(F)cc1 (stereo unspecified),111%
16,O=C(O)C(CCc1ccccc1)NCc1ccccc1 (stereo unspecified),89.8%
17,COc1ncnc2[nH]cc(CN3CCN(c4ccc(F)cc4)CC3)c12,103%
18,O=S(=O)(Cc1ccc(Cl)cc1Cl)c1ccc(Cl)cc1,58%
19,COc1ccc(-c2nc3ccccc3n3cccc23)cc1,127%
